According to PubChem BioAssay AID504832 (National Center for Advancing Translational Sciences (NCATS), 2011):
Screen size: about 310,000 compounds; about 18,000 (5.8%) were called active. Entries that show only a call come without a potency. Another 22% or so got no clear call; they are omitted. Only a selection was taken, and actives are over-represented in it overall. A number with no mark means an inactive call. Calls follow the shape of the dose curve; as a rule, active = well fitted inhibition curve with a large enough effect; inconclusive = small, poorly fitted or top-dose-only effect, or another doubt; inactive = no such curve, though single readings can be large or run the other way.

assay: Primary qHTS for delayed death inhibitors of the malarial parasite plastid, 48 hour incubation; conditions: P. falciparum luciferase growth in erythrocytes; series mostly up to 28.7 µM
Procedure, shortened: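 Cell-based growth assay: transgenic P. falciparum expressing firefly luciferase, cultured in red cells within RPMI 1640 containing 0.5% w/v Albumax, 24 mM bicarbonate and gentamycin. A drop in luciferase activity indicates inhibition.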
Potency is read from the fitted curve at half-maximal effect.

SMILES | Potency | activity change, negative = inhibition
COc1ccc(C2=NN(C(C)=O)C(c3ccccc3)C2)cc1 (stereo not drawn) | inactive | –
Nc1nc(SCC(=O)Nc2cc(C(F)(F)F)ccc2Cl)[nH]c(=O)c1NC(=O)c1ccco1 | inactive | –
CC(=O)c1ccc(NC(=O)C2CCCN2S(=O)(=O)c2cccs2)cc1 (stereo not drawn) | inactive | –
O=C(O)C1CCC(CNS(=O)(=O)c2ccc(Br)cc2)CC1 (stereo not drawn) | inactive | –
O=C(NCc1cccc(Cl)c1)C1CCN(c2nnc(N3CCCC3=O)s2)CC1 | inactive | –
O=C(N/C(=C\c1ccc([N+](=O)[O-])cc1)C(=O)N1CCOCC1)c1cccc(Br)c1 | inactive | –
Cn1c2ccccc2c2c(C(=O)N3CCN(c4ccc(F)cc4)CC3)cn(C3CCCC3)c(=O)c21 | 10.4 µM (active) | –
O=C(CCCN1C(=O)/C(=C\c2ccccc2)SC1=S)Nc1ccccc1O | inactive | –
COCCNc1nc(N)c([N+](=O)[O-])c(NCCO)n1 | inactive | –
COc1cccc(-n2cc3c(c2-c2ccccc2)c(=O)n(C)c(=O)n3C)c1 | 5.22 µM (active) | –
COc1ccc(N(C(=O)c2cccnc2)S(=O)(=O)c2ccc(OC)c(OC)c2)cc1 | inactive | –
CCC(=O)Nc1nc2ccccc2n1Cc1ccccc1C | 1.47 µM (active) | –
CCCCN(C(=O)c1nn(C)c(=O)c2ccccc12)c1c(N)n(CCC)c(=O)[nH]c1=O | inactive | –
CS(=O)(=O)c1ccc(Cl)c(NC(=O)COC(=O)c2ncc(Cl)c(Cl)c2Cl)c1 | inactive | –
COc1ccccc1C(=O)Nc1ccnn1C1CCN(C(=O)C(C)(C)C)CC1 | inactive | –
Cc1ccc(N(C(=O)CNC(=O)c2ccco2)C(C(=O)NC2CCCC2)c2ccncc2)cc1 (stereo not drawn) | inactive | –
CCC(Oc1ccccc1C)C(=O)Nc1ccc(S(=O)(=O)Nc2cc(C)on2)cc1 (stereo not drawn) | inactive | –
Cc1ccc(C(=O)NNC(=O)C(C)Oc2ccc3ccccc3c2)o1 (stereo not drawn) | inactive | –
Cc1ccc(C(=O)NC23CC4CC(CC(C4)C2)C3)c(Cl)c1 | inactive | –
COc1ccc(NC(=O)NNC(=O)COc2cc(C)c(Cl)c(C)c2)c(OC)c1 | inactive | –
COc1ccc(S(=O)(=O)N2CCN(CC(=O)NCC3(N4CCOCC4)CCCCC3)CC2)cc1 | 9.28 µM (active) | –
COc1ccc(Br)cc1/C=N/NC(=O)c1cccc(S(=O)(=O)N2CCOCC2)c1 | – | 11.9% [at 5.75 µM]
Cc1cccc(C)c1NC(=O)CSc1nc2c([nH]1)c(=O)n(C)c(=O)n2C | inactive | –

SMILES | Potency | activity change, negative = inhibition
CC1CN(C(=S)Nc2ccccc2F)CC(C)O1 (stereo not drawn) | inactive | –
O=C(Nc1ccc(Cl)cc1)c1cccc(OC(=S)N2CCOCC2)c1 | inactive | –
COc1ccc(OC)c(NC(=O)c2cccc(S(=O)(=O)N3CCN(C(C)=O)CC3)c2)c1 | inactive | –
Cn1c(C(=O)NCCCN2CCN(c3cccc(Cl)c3)CC2)cc2c(=O)n(C)c3ccccc3c21 | inactive | –
Cc1ccn2c(=O)c(NC(=O)c3cccc4ccccc34)c(C)nc2c1 | inactive | –
COc1ccc(/C=C/C2=CC(C)(C)NC(=S)N2)c(OC)c1 | 10.4 µM (active) | –
CC(=O)Nc1ccc(S(=O)(=O)NNC(=O)CCc2ccccc2)cc1 | inactive | –
COc1ccc(C(=O)N2CCCC(C(=O)c3ccccc3OC)C2)cc1OC (stereo not drawn) | inactive | –
Cc1nc(NCCN)c(C#N)c2c1COC(C)(C)C2 | inactive | –
COc1ccc(C(C)NC(=O)C2CCCC2)cc1 (stereo not drawn) | inactive | –
CC(=O)NCCC(=O)Nc1cc(S(=O)(=O)N2CCOCC2)ccc1N1CCOCC1 | inactive | –
COc1cc(NC(=O)NCC2CCN(Cc3ccc(C)cc3)CC2)cc(OC)c1OC | inactive | –
COc1ccccc1N(C)C(=O)c1cc(S(=O)(=O)N2CCc3ccccc32)cn1C | 11.7 µM (active) | –
O=C(c1ccc(Cl)c(S(=O)(=O)N2CCCCCC2)c1)N1CCN(c2ccc(O)cc2)CC1 | 13.1 µM (active) | –
COc1cccc(/C=N/Nc2ncc(C(F)(F)F)cc2Cl)c1O | 1.04 µM (active) | –
Cc1ccccc1-n1nc(SCC(=O)O)sc1=S | inactive | –
Cc1ccc(OCCOc2cccc(/C=N/NC(N)=O)c2)cc1 | inactive | –
Cc1cccc([C@@H]2[C@@H]3C(=O)N(C)C(=O)[C@@H]3[C@@H]3C(=O)Nc4ccccc4C(=O)N23)c1 | inactive | –
CCN(CC(=O)Nc1ccc(S(=O)(=O)N2CCCC2)cc1)CC(=O)Nc1cccc(OC)c1 | inactive | –
Cc1ccc2c(c1)N(CC(=O)NCCc1ccc(Cl)cc1)C(=O)c1cccnc1O2 | inactive | –
COc1ccccc1N1CCN(C(=O)c2ccc(NC3=NC4CS(=O)(=O)CC4S3)cc2)CC1 (stereo not drawn) | inactive | –
CCC(=O)Nc1nc(C)c(C(=O)Nc2cccc(Cl)c2)s1 | inactive | –
Cn1c(SCC(=O)Nc2ccc(N3CCOCC3)cc2)nnc1C(F)(F)F | inactive | –

SMILES | Potency | activity change, negative = inhibition
COc1ccc(S(=O)(=O)NCC(c2ccco2)N2CCOCC2)cc1 (stereo not drawn) | inactive | –
CCOc1ccc(N(CC)S(=O)(=O)c2cccc3nsnc23)cc1 | inactive | –
CCOc1ccc(N2C(=O)CSC2=NC#N)cc1 | inactive | –
Cc1ccc(C(=O)NCCN2CCOCC2)cc1C | inactive | –
CCN(c1ccccc1)S(=O)(=O)c1cc2c(cc1C)n(C)c(=O)c(=O)n2C | inactive | –
CC1CCN(C(=O)CCc2nnc3ccc(NCc4ccco4)nn23)CC1 | inactive | –
Cc1ccc2nc(NC3=NCN(CCc4ccccc4)CN3)nc(C)c2c1 | inactive | –
CN(C)/N=C/c1cn(-c2ccccc2)nc1-c1cccnc1 | inactive | –
COC(=O)C1(CCSC)NC(c2ccc(OC)cc2OC)C2C(=O)N(c3cccc(C(C)=O)c3)C(=O)C21 (stereo not drawn) | inactive | –
COc1ccccc1C(c1nnnn1CC1CCCO1)N1CCN(c2ccccc2)CC1 (stereo not drawn) | 11.7 µM (active) | –
O=C(CCNC(=O)C1CCN(S(=O)(=O)c2ccccc2)CC1)NC1CC1 | inactive | –
COc1ccc(C2=NN(C(=O)CSc3nnnn3C)C(c3ccco3)C2)cc1 (stereo not drawn) | inactive | –
CCOC(=O)c1ccccc1NS(=O)(=O)c1ccc(OC)cc1 | inactive | –
N#Cc1c(NC(=O)CCCN2C(=O)c3ccccc3C2=O)oc(-c2ccccc2)c1-c1ccccc1 | inactive | –
O=C(CCCn1c(=O)[nH]c2cc(Cl)ccc2c1=O)NCCN1CCN(c2ccccc2)CC1 | inactive | –
Cc1cccc(NC(=O)c2cc(S(=O)(=O)N3CCC4(CC3)OCCO4)ccc2F)c1 | inactive | –
Cc1ccc(Cc2nnc(SCC(=O)Nc3ccc(C)cc3C)[nH]c2=O)cc1 | inactive | –
O=C(CSc1nnnn1-c1ccc(O)cc1)N1N=C(c2ccc3ccccc3c2)CC1c1ccccc1 (stereo not drawn) | 2.33 µM (active) | –
CN(C)c1cc[n+](Cc2ccccc2)cc1 | 0.928 µM (active) | –
Cc1noc(C)c1CCC(=O)N1CCCC(CO)(Cc2ccccc2)C1 (stereo not drawn) | inactive | –
Cn1c(SCC(=O)N2CCCCC2)nc2c(c1=O)SCC2 | inactive | –
COC(=O)c1ccccc1NC(=O)CSc1nc2c(c(=O)[nH]1)CCC2 | inactive | –
